Inconclusive results are not listed. Values without a mark were called inactive. Activity calls are given as the source filed them. The call rests on the fitted dose curve; in most records, active means well fitted activation curve with a large enough effect; inconclusive means small, poorly fitted or top-dose-only effect; inactive means no such curve, though single readings can be large or run the other way.
Assay: qHTS assay for re-activators of p53 using a Luc reporter: Hit Validation; further: nearly all actives have a fitted effect of over 75% in size; on activation: 0% is about no effect
Details: p53-responsive luciferase reporter cells, luminescence, H1299 line expressing heat-sensitive Ala138Val p53; series mostly up to 46.1 µM; activation: at the top concentration
Procedure, shortened: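 Hit confirmation with a 1:5 dilution series, at 37 deg C for 24 hrs, in H1299 cells co-expressing temperature-sensitive p53-A138V and p53-responsive luciferase. Nocodazole served as control; luminescence read after 10 min with detection reagent.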
In the case of `O=C(NC(=S)NCCc1ccccc1)C1CCCCC1`, the Potency is reported as 23100 nM (active). For `Cc1cc(C(F)(F)F)c(C#N)c(SCC(=O)Nc2nc3ccccc3s2)n1`, the Potency was 1460 nM (active). For `Cc1nc2ccccc2nc(C)c1=NOCc1ccccc1Cl`, the “activation” value was 4.17%. For `O=C1CC(c2ccc3c(c2)OCCO3)Oc2ccc([N+](=O)[O-])cc21` (stereo not drawn), the Potency was 2590 nM (active). In the case of `O=C(c1ccc(N2CCN(S(=O)(=O)c3ccccc3)CC2)c([N+](=O)[O-])c1)N1CCOCC1`, the “activation” value is reported as 17.2%. In the case of `CC(=O)c1cccc(NC(=O)c2sc(Cl)nc2C)c1`, the “activation” value is reported as 7.29%. For `CN(C)c1ccc(NC(=O)CCCc2ccccc2)cc1`, the Potency was 1460 nM (active). For `O=C(Nc1ccc2ccccc2c1)c1ccc(Cl)cc1Cl`, the Potency was 291 nM (active). With `CCOc1ccc(/C=N/NC(=O)CN2CCSCC2)cc1` the “activation” value was -1.56%. In the case of `Cc1ccc(C(=O)CN2C(=O)NC3(CCCCC3C)C2=O)s1` (stereo not drawn), the “activation” value is reported as -5.21%. For `COC(=O)C1=C(C(=O)c2ccccc2)C(c2ccc(OC)c(OC)c2)Nc2nnnn21` (stereo not drawn), the “activation” value was 7.81%. With `C/C(=N/NC(=S)Nc1ccccc1)c1ccc2c(c1)OCO2` the “activation” value was -85.9%. In the case of `O=c1[nH]c(N/N=C/c2ccc(O)cc2)nc2ccccc12`, the Potency is reported as 4610 nM (active). With `COCCCN=C(c1ccco1)n1c(=S)nc(-c2ccco2)n(CCCOC)c1=S` the “activation” value was 39.6%. In the case of `CC(=O)NC1=C(Nc2ccc(N(C)C)cc2)C(=O)c2ccccc2C1=O`, the Potency is reported as 9200 nM (active). For `O=C(O)C1CC(=O)N(c2ccc(Br)cc2)C1` (stereo not drawn), the “activation” value was -4.17%. For `Cc1ccc(CNc2cc(C(=O)O)ccc2Cl)s1`, the “activation” value was -12.5%. For `CCOc1ccc(S(=O)(=O)c2c(C(=O)c3ccc(C)cc3)cnc3cc4c(cc23)OCCO4)cc1`, the “activation” value was -37%. For `Cc1nonc1NCn1nnc2ccccc21`, the activation was 7.94% [at 9.22 µM]. In the case of `C1=C(CCNc2ncnc3nc[nH]c23)CCCC1`, the Potency is reported as 1640 nM (active). With `Fc1ccccc1OCCSc1nnnn1-c1ccccc1` the Potency was 820 nM (active). For `CCCCNC(=S)N(Cc1c(C)noc1C)c1ccccc1`, the “activation” value was 4.69%. With `Cc1ccc2nc(N3C(=O)C(O)=C(C(=O)c4ccc(C)o4)C3c3ccco3)sc2c1` (stereo not drawn) the “activation” value was -2.6%. For `COc1ccccc1C(=O)NC(=S)NNC(=O)c1sc2ccccc2c1Cl`, the “activation” value was 43.8%. With `Cc1ccc(-n2c(C)cc(C(=O)CSc3nnc4ccccn34)c2C)cc1` the Potency was 6510 nM (active). With `COc1ccc2oc(C(=O)Nc3nnc(C)s3)c(C)c2c1` the Potency was 1840 nM (active). For `O=C(COC(=O)C12CC3CC(CC(O)(C3)C1)C2)Nc1ccc(Br)cc1F`, the Potency was 14600 nM (active). With `Cc1ccc(/C=N/NC(=O)c2cccs2)s1` the Potency was 5800 nM (active). In the case of `COc1cc(/C=N/Nc2nc3ccccc3s2)ccc1OC(=O)c1ccccc1F`, the Potency is reported as 1460 nM (active). With `CC(C)CCn1cnc2c(sc3nc4c(cc32)CSC(C)(C)C4)c1=O` the Potency was 517 nM (active). With `Cc1nc(NCCc2ccccc2)c2nnn(Cc3ccccc3Cl)c2n1` the “activation” value was 38.5%. With `CN(CC(=O)Nc1ccc(Cl)c(Cl)c1)C(=O)C1CCCC1` the “activation” value was -22.4%. In the case of `Cc1ccc(C(=O)OCC(=O)NCC2COc3ccccc3O2)cc1` (stereo not drawn), the “activation” value is reported as 41.1%. In the case of `CC(=O)Oc1ccc(Cl)cc1/C=C/c1ccc2ccccc2n1`, the Potency is reported as 4610 nM (active). For `c1cnc2c(OCc3nc4ccccc4[nH]3)cccc2c1`, the Potency was 6510 nM (active). With `Cc1ccc(C(=O)NC2CC2)cc1S(=O)(=O)N1CCOCC1` the “activation” value was 12.5%. With `CC(Cc1ccccc1)NC(=O)c1ccc([N+](=O)[O-])cc1` (stereo not drawn) the Potency was 2590 nM (active). In the case of `Cn1c(Cc2cccs2)nnc1SCc1nc2ccccc2[nH]1`, the “activation” value is reported as 6.77%.

From PubChem BioAssay AID624305 (National Center for Advancing Translational Sciences (NCATS), 2012)
Potency means the concentration at half of the fitted maximal effect.
